Measurements: PubChem BioAssay AID1259422 (The Scripps Research Institute Molecular Screening Center, 2018)
Where “and” joins values, the source holds several entries; their conditions need not be identical. Identical values can stand only once. Out of some 640,000 compounds screened, about 9,300 (1.5%) were called active. Rule as the data show it: active = inhibition above about 32%; inactive = the rest. Shown is part of a subset that was picked to be rich in actives.

Assay: TEAD-YAP interaction inhibition, primary screen, TEAD-YAP interaction inhibitor project, luminescence, HEK-TIYL cells (AID 1259422);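 also: 0% = median of test compound wells and 100% = reference inhibitor wells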
Settings: TEAD-Gal4/YAP UAS-luciferase luminescence, at 9.12 µM, stronger effect = higher value

Row | SMILES | inhibition
1 | CC(=O)c1cccc(NC(=O)c2nn3c(C(F)(F)F)cc(-c4ccc(Br)cc4)nc3c2Cl)c1 | 2.9% (inactive)
2 | Cc1ccc2nc(C3CCN(CC(=O)NCc4ccccc4)CC3)[nH]c2c1 | 7.44% (inactive)
3 | CCOc1ccc(Nc2nc(Nc3ccc(C(C)=O)cc3)nc(C)c2[N+](=O)[O-])cc1 | 6.26% (inactive)
4 | Cn1ncc2c(Nc3cccc4ccccc34)ncnc21 | -0.77% (inactive)
5 | CCOc1ccccc1C1CC(=O)NC2=C1C(=O)CC(c1ccccc1Cl)C2 (centres undefined) | 36.2% (active)
6 | COc1ccc(CCNc2nc(N3CCCC3CO)nc3c2ncn3-c2ccsc2)cc1 (centres undefined) | 53.3% (active)
7 | O=[N+]([O-])c1ccccc1Oc1cccc2cccnc12 | -9.26% (inactive)
8 | c1ccc2oc(=Nc3cccc4ccccc34)c(-c3nc4ccccc4[nH]3)cc2c1 | 41.4% (active)
9 | COC(=O)CSc1nnc(-c2cccc(OC)c2)n1C | 8.2% (inactive)
10 | COc1cccc(-c2nc3ccccc3c(=O)n2NC(=O)c2ccccc2C)c1 | 2.18% (inactive)
11 | C=CCNC(=O)C1CCCN(S(=O)(=O)c2ccc(F)cc2)C1 (centres undefined) | 1.52% (inactive)
12 | COc1ccc(/C=C(/NC(=O)c2ccco2)C(=O)Nc2cccc(O)c2)cc1 | 0.64% (inactive)
13 | Cc1ccccc1C1=NN2C(=N)/C(=C/c3c(C)nn(-c4ccccc4)c3Cl)C(=O)N=C2S1 | -14.8% (inactive)
14 | Cc1cccc(Cn2c(NCc3ccc4c(c3)OCO4)nc3c2c(=O)n(C)c(=O)n3C)c1 | 3.24% (inactive)
15 | COc1ccc(C(=O)/C=C/Nc2cccc(C(C)O)c2)cc1 (centres undefined) | -59.6% (inactive)
16 | CCCOC(=O)C1=C(C)N(C)C(=O)NC1c1cc(Br)c(O)c(OC)c1 (centres undefined) | 3.09% (inactive)
17 | CCCn1c(SCC(=O)N2CCc3ccccc32)nnc1-c1ccncc1 | -1.7% (inactive)
18 | COc1ccc(CNC(=O)c2ccccc2N(Cc2ccccc2)S(=O)(=O)c2ccc(C)cc2)cc1 | 1.46% (inactive)
19 | CC(NC(=O)COC(=O)c1cccc(NS(C)(=O)=O)c1)C12CC3CC(CC(C3)C1)C2 (centres undefined) | -4.62% (inactive)
20 | c1coc(CNc2ncnc3ccccc23)c1 | 36.3% (active)
21 | CN(C)CCNc1nc2c(c(=O)n(C)c(=O)n2C)n1Cc1ccc(F)cc1 | 10.5% (inactive)
22 | COc1ccccc1-n1nnnc1SCC(=O)c1ccc(Br)s1 | 2.7% (inactive)
23 | CCOC(=O)C1=CN(Cc2ccc(F)cc2)C=C(C(=O)OCC)C1c1ccc(Cl)cc1 | 1.74% (inactive)
24 | O=C(CSc1nc2ccc(Br)cc2c2nc3ccccc3n12)NCc1ccccc1 | 0.74% (inactive)

Row | SMILES | inhibition
25 | Cc1cc(C)n(-c2nc(Nc3ccc(OC(F)(F)F)cc3)nc(-n3nc(C)cc3C)n2)n1 | -10.5% (inactive)
26 | CC1=C(C(=O)Nc2cccc(Cl)c2)C(c2ccc([N+](=O)[O-])cc2)NC(=O)N1 (centres undefined) | -2.46% (inactive)
27 | COC(=O)C1=C(C)NC2=C(C(=O)CC(c3ccccc3)C2)C1c1ccc(C)cc1 (centres undefined) | 2.81% (inactive)
28 | CC(=O)Nc1ccc(Nc2nc(-c3ccc(C(N)=O)cc3)nc3nc[nH]c23)cc1 | 5.81% (inactive)
29 | O=C(Cc1ccccc1)NC(c1ccc(Cl)cc1)c1ccc2cccnc2c1O (centres undefined) | 82.5% (active)
30 | Cc1ccc(NC(=O)/C(=C/c2ccc(Cl)cc2)NC(=O)c2ccco2)cc1 | -3.43% (inactive)
31 | COc1ccc(-c2cnn3c(N4CCOCC4)ccnc23)c(OC)c1 | -6.8% (inactive)
32 | CCOC(=O)C1=C(C)N=c2s/c(=C\c3ccc(-c4ccc([N+](=O)[O-])cc4OC)o3)c(=O)n2C1c1ccccc1 (centres undefined) | -12.5% (inactive)
33 | O=C(Cc1cccc(Cl)c1)NCC1CCC2(CCN(C(=O)C3CC3)CC2)O1 (centres undefined) | -0.11% (inactive)
34 | Cc1c(-n2c(-c3ccco3)nc3ccccc3c2=O)c(=O)n(-c2ccccc2)n1C | -10.7% (inactive)
35 | Cc1cccc(N2CCN(C(=O)Cn3ncc4c(=O)oc5ccccc5c43)CC2)c1C | 63% (active)
36 | COc1cccc(/C=N/Nc2nc(=O)[nH]nc2C)c1OC | -7.82% (inactive)
37 | CCc1ccc(-c2nc3cc(NC(=O)c4ccc(Cl)cc4)ccc3o2)cc1 | 7.97% (inactive)
38 | CCn1c(=O)cc(SCC(=O)Nc2cccc([N+](=O)[O-])c2C)c2ccccc21 | -12.2% (inactive)
39 | COc1cc(NS(=O)(=O)c2c(C)ccc3nsnc23)c2ncccc2c1 | -0.3% (inactive)
40 | Cc1ccc(-c2noc(CCC(=O)N(C)c3ccccc3Cl)n2)cc1 | 13.7% (inactive)
41 | COc1cc(NS(=O)(=O)c2ccc3ccccc3c2)c2ncccc2c1 | 38.5% (active)
42 | COc1ccc(Nc2nc(C)nc3sc(C)cc23)c(OC)c1 | 46% (active)
43 | c1cc(Nc2nc(Nc3ccc(N4CCOCC4)cc3)c3ncn(-c4ccsc4)c3n2)ccn1 | -4.11% (inactive)
44 | Cc1ccc(CN2C(=O)CCC2CCNCc2cc3c(cc2Cl)OCO3)cc1F (centres undefined) | -1.93% (inactive)
45 | CCOC(=O)C1=CN(C(C)C)C=C(C(=O)OCC)C1c1cccc([N+](=O)[O-])c1 | 4.81% (inactive)
46 | COCCCNc1ncnc2sccc12 | -4.31% (inactive)
47 | CNC(=S)N/N=C/c1cccc(/C=N/NC(=S)NC)c1 | -8.21% (inactive)
48 | Fc1cnc(Nc2ccc(Cn3ccnc3)cc2)nc1-c1cccc(N2CCOCC2)c1 | 84.8% (active)

Row | SMILES | inhibition
49 | O=C(c1cc(-c2ccc(Cl)cc2)nc2ccccc12)N1CCN(c2ccc([N+](=O)[O-])cc2)CC1 | 3.06% (inactive)
50 | CC(=O)Oc1c(C)cc(C)c2ccc(=O)[nH]c12 | -7.29% (inactive)
51 | COC(=O)/C=C1\Nc2ccccc2OC1=O | -5.86% (inactive)
52 | Cc1cccc(N2CCN(C(=O)c3ccc4c(c3)C(=O)N(CCC3=CCCCC3)C4=O)CC2C)c1 (centres undefined) | -3.98% (inactive)
53 | Nc1c(C(=O)N2CCCCC2)sc2nc3c(cc12)CCC3 | -59.9% (inactive)
54 | CNC(=O)c1ccccc1Nc1ccnc(Nc2ccc(N3CCOCC3)cc2)c1 | 8.21% (inactive)
55 | O=C(CSCC(=O)N1CCCC1)Nc1nc(-c2ccc(Cl)s2)cs1 | -0.25% (inactive)
56 | COc1ccccc1CN(Cc1cc2cccc(C)c2n2nnnc12)C(=O)C1CC1 | 6.49% (inactive)
57 | NC(=O)c1ccc(-c2nc(NCCO)c3ncn(-c4ccsc4)c3n2)cc1 | 18.6% (inactive)
58 | CCOc1ccc(C(=O)O/N=C(\N)c2ccc(OC)cc2)cc1OCC | -6.66% (inactive)
59 | Cn1nc(CC(=O)Nc2ccc(F)c(F)c2)c2ccccc2c1=O | 46.9% (active)
60 | COc1ccc(NC(=O)Cc2coc3ccc(C)cc23)cc1 | -3.85% (inactive)
61 | CCN(CC)C(=O)C1CCCN(c2nc(NCCN(C(C)C)C(C)C)c3ncn(-c4ccsc4)c3n2)C1 (centres undefined) | 36.7% (active)
62 | CCC(C)NC(=O)c1ccc(S(=O)(=O)c2ccc(OC)cc2)c([N+](=O)[O-])c1 (centres undefined) | 32.4% (active)
63 | Cc1ccc(OCCSc2nc(N)cc(=O)[nH]2)cc1 | -7.78% (inactive)
64 | COc1ccc(C(=O)/C=C/Nc2ccccn2)cc1 | 53.5% (active)
65 | COc1ccc2nc(NC(=O)c3ccccc3OC)sc2c1 | 5.95% (inactive)
66 | O=c1c(C=Nc2ccc(Cl)cc2)c(Nc2ccccc2)nc2ccccn12 | -17.1% (inactive)
67 | O=[N+]([O-])c1cccc(S(=O)(=O)NNc2ccccc2)c1 | 2.84% (inactive)
68 | COc1cc(C=Nc2ccc(NC(C)=O)cc2)ccc1OC(=O)c1cccs1 | -6.6% (inactive)
69 | CC(C)C(=O)Nc1ccc(-c2nc3ccccc3o2)cc1 | 44.5% (active)
70 | O=C1/C(=C/c2ccc(-c3ccc([N+](=O)[O-])cc3)o2)C=C(c2ccccc2)N1c1cccc(Br)c1 | 5.51% (inactive)
71 | Cc1ccc(N2C(=O)Cc3c2nc(N)c2c(N)nc(N4CCCCC4)c(C#N)c32)cc1C | 18.1% (inactive)
72 | C=CCOc1ccc(/C=C2\SC(=S)N(CCC(=O)O)C2=O)cc1 | 50.1% (active)

Row | SMILES | inhibition
73 | COc1cccc(CC2=NOC(C(=O)NC(C)Cc3ccsc3)C2)c1 (centres undefined) | -35% (inactive)
74 | CCN(CC)C(=O)c1cc(-c2ccc(O)cc2)on1 | -1.47% (inactive)
75 | Cc1ccc(-c2cnn3c(NCCCN4CCOCC4)ccnc23)cc1C | 10.5% (inactive)
76 | Nc1c(C(=O)OCC(=O)NCc2ccc3c(c2)OCO3)[nH]c(=O)[nH]c1=O | -6.24% (inactive)
77 | CC[C@H]1CN2CCc3cc(OC)c(OC)cc3[C@@H]2C[C@@H]1C[C@H]1NCCc2cc(OC)c(OC)cc21 | 99.4% (active) and 101% (active)
78 | COc1ccc2[nH]cc(CCNC(=O)C3CCN(c4nc5ccccc5n4C)CC3)c2c1 | 34.1% (active)
79 | Cn1nccc1C(=O)NC1CCCc2c1cnn2-c1ccc(F)cc1F (centres undefined) | 55.8% (active)
80 | COc1ccc(C2C3=C(CC(C)(C)CC3=O)N(CCc3ccccc3)C3=C2C(=O)CC(C)(C)C3)cc1 | 4.3% (inactive)
81 | N#CC1=C(SCC(=O)Nc2nccs2)NC(=O)CC1c1cccs1 (centres undefined) | 5.49% (inactive)
82 | CS(=O)(=O)c1ccc(NCc2ccco2)cc1 | -0.14% (inactive)
83 | Cc1cc(C(=O)COC(=O)c2cc(Cl)cc(Cl)c2N)c(C)n1CC1CCCO1 (centres undefined) | 7.73% (inactive)
84 | c1ccc(Nc2nccc(Nc3ccc(N4CCOCC4)cc3)n2)cc1 | 16.2% (inactive)
85 | CCc1ccccc1Nc1cc(C)nc2ncnn12 | -7.4% (inactive)
86 | O=C(NCC1CCCN(Cc2nc(-c3ccccc3)cs2)C1)c1cccs1 (centres undefined) | 9.19% (inactive)
87 | c1nc(Nc2ccc(N3CCOCC3)cc2)cc(N2CCOCC2)n1 | 2.49% (inactive)
88 | O=C(c1ccccc1F)N1CCc2nnc(Cc3ccccc3)n2CC1 | 6.95% (inactive)
89 | Cc1ccc(NC(=O)CCn2cccc2)c(C)c1 | -10.1% (inactive)
90 | COc1cc(/C=N/NC(=O)CC(=O)NCC(C)C)ccc1O | 8.56% (inactive)
91 | C=Cc1ccc(Cn2c(C(=O)O)c(CNCc3ccccc3OC)c3ccccc32)cc1 | 14.2% (inactive)
92 | Nc1nc(SC(c2ccccc2)c2ccccc2)nc2sc3c(c12)CCCC3 | 5.46% (inactive)
93 | COc1ccc(C(=O)O)cc1NC(=S)NC(=O)c1ccccc1 | -6.39% (inactive)
94 | N#Cc1cccc(-c2ccnc(Nc3ccc(N4CCOCC4)cc3)n2)c1 | -9.11% (inactive)
